# MBNL1 CUG block – blocks human MBNL1 binding to CUG repeat RNA. Potency, µM (titrated, usually from 57.5 µM), for inactives: at the top dose activity change, negative = inhibition, most hits filed as inhibitors. 280,000 tested, 0.036% active. TR-FRET MBNL1-His/biotin-(CUG)12 binding, 665/545 ratio. Q9NR56; active means well fitted inhibition curve with a large enough effect in the signal ratio, with a control signal flat, not every such curve was filed as active; inconclusive means small, poorly fitted or top-dose-only effect, or effect the other way, or a change in a side signal; inactive means no such curve, though single readings can be large or run the other way; the % refers to the signal ratio; further: potency means the concentration at half of the fitted maximal effect; on the % scale 0 is the no-effect control and ±100 the full control effect
# Target sequence (Q9NR56 whole entry, looked up): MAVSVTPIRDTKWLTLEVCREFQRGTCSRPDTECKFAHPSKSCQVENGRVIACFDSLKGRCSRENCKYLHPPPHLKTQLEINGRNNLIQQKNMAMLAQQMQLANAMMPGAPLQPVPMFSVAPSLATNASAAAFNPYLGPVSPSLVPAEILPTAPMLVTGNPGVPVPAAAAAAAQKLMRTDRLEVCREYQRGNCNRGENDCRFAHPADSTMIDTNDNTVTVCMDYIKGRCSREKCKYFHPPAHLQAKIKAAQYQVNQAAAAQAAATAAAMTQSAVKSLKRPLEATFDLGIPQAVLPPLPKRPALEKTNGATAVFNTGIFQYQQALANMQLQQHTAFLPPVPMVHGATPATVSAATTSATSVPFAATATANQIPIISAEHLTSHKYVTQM
#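 His-tagged MBNL1 binding to biotinylated (CUG)12 RNA was measured by TR-FRET using terbium anti-His antibody (0.055 ng/ul final) and streptavidin-XL665 (5 nM final). Compounds were titrated 92 nM to 58 uM; 60 min at room temperature.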
# CtBP-E1A inh – blocks the CtBP interaction with E1A; activity change, % (concentration not given with the values); 340,000 tested, 0.49% active; AID 651724; AlphaScreen GST-E1A/His-CtBP binding, 1536-well; hits give low values; in the data active means activity change below about -65%; inconclusive means mostly about -30% to -63%; further: on the % scale 0 is the no-effect control and ±100 the full control effect
#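 AlphaScreen with 125 nM GST-E1A and 125 nM His-CtBP (5X stocks) in Tris pH 8.0, 300 mM NaCl, BSA, Tween 20, TCEP. Compounds preincubated 2 h at 37 deg C, then glutathione donor/nickel acceptor beads added for 1 h at 37 deg C in dark.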
# PKM2 act – increases activity of human pyruvate kinase M2; P14618; Potency, µM (titrated, usually from 57.5 µM), for the others: at the top dose activation, most hits filed as activators; 260,000 tested, 0.34% active; AID 1631; purified PKM2, Kinase-Glo ATP luminescence, activation; response scale: 0% is enzyme alone, no compound; further: potency means the concentration at half of the fitted maximal effect; on the % scale 0 is the no-effect control and ±100 the full control effect; nearly all actives have a fitted effect of over 55% in size
#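 Kinase-Glo luminescence reports ATP generated from ADP (0.1 mM) and PEP (0.5 mM) by purified hPK-M2 after 1 h at room temperature, pH 7.2 imidazole buffer; intermediate enzyme activity allows detecting inhibitors and activators.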
# Six1-Eya2 blk – inhibitors of human Six1/Eya2 interaction; 360,000 tested, 0.56% active; Q15475+O00167; AlphaScreen GST-Six1/His-Eya2 binding, biochemical; hits give low values; activity change, % (test concentration not listed); in the data active means activity change below about -65%; inconclusive means mostly about -30% to -63%; further: on the % scale 0 is the no-effect control and ±100 the full control effect
#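 AlphaScreen luminescence read after one hour at 37 °C in darkness. Pin-transferred compounds met GST-Six1 and His-Eya2 protein (5X stock 250 nM/500 nM) plus glutathione donor and Ni-chelate acceptor beads (5X, 50 ug/mL).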
# MBNL1-CUG FRET – MBNL1-poly(CUG) RNA binding inhibition confirmed; AID 493199; shares compounds with MBNL1 CUG block; 140 tested, 50% active; Potency, µM (top dose mostly 57.6 µM), for the others: at the top dose activity change, negative = inhibition, usual class: inhibitors; TR-FRET MBNL1-His / biotin-(CUG)12 binding, 60 min
# MBNL1 AlphaScrn – blocks MBNL1 binding to (CUG)12 RNA in AlphaScreen; AlphaScreen MBNL1-His / biotin-(CUG)12 binding; 140 tested, 30% active; shares compounds with MBNL1 CUG block; Potency, µM (titrated, usually from 57.7 µM), without a hit: top-dose activity, negative = inhibition, hits mostly inhibitors
# Menin-MLL HTRF – hit in HTRF counterscreen for MBNL1-poly(CUG) binding inhibitors | shares compounds with MBNL1 CUG block | His-Menin/biotin-MLL peptide TR-FRET counterscreen | Potency, µM (highest dose often 57.6 µM), for inactives: at the top dose activity, negative = inhibition, most hits filed as inhibitors | 120 tested, 20% active
# Starred values were filed as active, the others as inactive; u = inconclusive; x = no result given; [ ] = remark or other dose. Rows were chosen to be rich in hits. Some 0.93% of all compounds tested hit in one or more screens of this group. Unless noted, the call rests on the fitted dose curve; in most records, active means well fitted curve in the direction sought with a large enough effect; inconclusive means small, poorly fitted or top-dose-only effect, or another doubt; inactive means no such curve, though single readings can be large; an effect the other way counts as inactive or inconclusive.
SMILES,MBNL1 CUG block,CtBP-E1A inh,PKM2 act,Six1-Eya2 blk,MBNL1-CUG FRET,MBNL1 AlphaScrn,Menin-MLL HTRF
COc1cc(/C=N/NC(=O)c2cccc([N+](=O)[O-])c2)cc(OC)c1O,u,x,10%,-2,x,x,x
CC(N)c1csc(Nc2nncc3ccccc23)n1 (configuration not stated),x,-21,x,-18,x,x,x
O.O.O.O.O.O.O.O=S(=O)([O-])[O-].[Co+2],x,x,x,x,3.3µM*,2.6µM*,u
CCOC(=O)CCCCC(=O)c1[nH]c(=O)[nH]c1CSc1nc(C)cc(=O)[nH]1,1.8µM*,0,5%,0,0.52µM*,0.073µM*,3.7µM*
O=c1c(Cl)c(O)c2cccc3c4ccccc4n1c23,-22%,-9,-24%,u,x,x,x
CC(=O)Nc1cc(-c2cccc(C(=O)N(C)C)c2)cn2c(-c3ccc(C(C)=O)cc3)cnc12,x,1,x,-4,x,x,x
Cc1cc2c(s1)c1cnn(CC(=O)NCCc3ccccc3)c(=O)c1n2C,-4%,5,-4%,3,x,x,x
N#Cc1c(N)nc(SCC(=O)NCCc2ccccc2)c(C#N)c1-c1cccs1,134%,-1,1%,9,u,-3%,0%
NCCCC(N)CC(=O)NC1CNC(=O)C(C2CC(O)N=C(N)N2)NC(=O)/C(=C/NC(N)=O)NC(=O)C(CO)NC(=O)C(CO)NC1=O (configuration not stated),x,x,x,x,u,u,x
Nc1ccc2c(c1)C(=O)C(=O)c1ccccc1-2,u,u,-3%,u,u,6.5µM*,87%
C[C@H]1Cc2c(-c3ccccc3)nc3c(c2CO1)CN(C(=O)c1cccnc1)CC3,x,x,-7%[11.5 µM],x,x,x,x
COCCNC(=O)CCC1CCN(Cc2ccc(-c3ccccc3)cc2)CC1,16µM*,7,0%,-2,6.5µM*,4%,8.2µM*
CC(=O)c1cccc(NC(=O)Nc2cccnc2)c1,25µM*,-2,-9%,3,26µM*,2%,u
N#Cc1c(N2CCCC2)nc(N)c2c(N)nc(N3CCCC3)cc12,x,u,-7%,-29,5.2µM*,0.65µM*,22%
COc1cccc(C(=O)NCCN2C(=O)S/C(=C/c3cccs3)C2=O)c1OC,u,-3,16%,-12,x,x,x
CCCCOc1ccc(NC(=O)c2cc(F)c(F)cc2Cl)cc1,-2%,-12,-2%,12,x,x,x
CCOC(=O)CCCCC(=O)c1[nH]c(=O)[nH]c1CN1CCOCC1,2.2µM*,6,1%,2,4.1µM*,0.92µM*,16µM*
CCOC(=O)C1(CCOc2ccccc2)CCN(Cc2ccc(-n3cccn3)cc2)CC1,11µM*,x,0%,-7,6.5µM*,u,-46%
COc1ccc(-c2nc(SCC(=O)Nc3cc(C)on3)n[nH]2)cc1,40µM*,-4,20%,-4,16µM*,-9%,u
O=C(O)C1Nc2c(O)cccc2C2C=CCC12 (configuration not stated),x,-82*,u,0,10µM*,2.1µM*,5%
O=C(N/N=C/c1ccccc1[N+](=O)[O-])c1ccc2c(c1)OCCO2,u,0,-22%,3,x,x,x
CCC(=O)N1CCCC1(C)C(=O)NCc1ccc(SC)cc1 (configuration not stated),x,2,x,0,x,x,x
Cc1ccc(-c2cc(-c3ccccc3C)[nH]n2)c(O)c1,20µM*,5,-15%,9,5%,4%,-2%
Cc1ccc(/C=c2/sc3n(c2=O)CCCN=3)o1,35%,-1,12%,-2,u,-13%,35%
CCCn1c(C)nc2c(NCCN(C)C)nc(C)nc21,x,x,-1%,x,x,x,x
SMILES,MBNL1 CUG block,CtBP-E1A inh,PKM2 act,Six1-Eya2 blk,MBNL1-CUG FRET,MBNL1 AlphaScrn,Menin-MLL HTRF
Cc1cc(N2CCN(C)CC2)nc2ccc(NC(=S)NCCN3CCc4ccccc4C3)cc12,25µM*,x,-2%,-18,-20%,-25%,-19%
O=C(/C=C/c1cccs1)Nc1scc(-c2ccccc2)c1C(=O)O,x,3,-30%,-21,21µM*,13µM*,10%
O=C(NC1CCCCC1)c1ccccc1NC(=O)C1CC(=O)N(c2ccc(Cl)cc2)C1 (configuration not stated),16µM*,2,-5%,0,20%,u,0%
CCOC(=O)C1(C)CCCCCN1C(=O)c1ccc(N(C)C)cc1 (configuration not stated),x,-12,x,3,x,x,x
CN(C)C(=O)N1CCN(S(=O)(=O)c2ccc3ccccc3c2)CC1,1%,-15,u,-1,x,x,x
CCOC(=O)CCCCC(=O)c1[nH]c(=O)[nH]c1C[n+]1ccccc1,32µM*,x,-2%,x,16µM*,3.3µM*,u
CC(=O)CSc1nc(N)c(C#N)c(-c2cccs2)c1C#N,245%,-27,3%,-17,x,x,x
O=C(Nc1cc(C(=O)Nc2ccc(S(=O)(=O)O)cc2S(=O)(=O)O)cc(C(=O)Nc2ccc(S(=O)(=O)O)cc2S(=O)(=O)O)c1)Nc1cc(C(=O)Nc2ccc(S(=O)(=O)O)cc2S(=O)(=O)O)cc(C(=O)Nc2ccc(S(=O)(=O)O)cc2S(=O)(=O)O)c1,x,x,x,x,20µM*,28µM*,x
O=C(NC1CCCCC1)c1ccccc1NC(=O)C1CC(=O)N(c2ccccc2)C1 (configuration not stated),40µM*,9,-9%,-1,-10%,-5%,2%
Cc1ccc(/C=N/Nc2ccc3ccccc3n2)o1,x,-2,-6%,-12,x,x,x
C[C@@H](C(=O)Cc1ccc2ccccc2c1)[C@@H]1C[C@@]1(C)[C@@H](NP(=O)(c1ccccc1)c1ccccc1)c1ccccc1,x,x,-1%,x,x,x,x
Brc1ccc2nc(C3CCCCC3)c(Cc3ccsc3)n2c1,x,0,x,1,x,x,x
O=C(CCO)c1ccc(O)cc1,25µM*,-2,16%,u,u,u,0%
O=C(Nc1ccc(F)cc1)C(c1cc2ccccc2o1)N1CCN(c2ccncc2)CC1 (configuration not stated),x,0,x,21,x,x,x

# Screening results from PubChem BioAssay.
